High-throughput results: PubChem BioAssay, National Center for Advancing Translational Sciences (NCATS)
KB-3-1 tox: kills parental KB-3-1 adenocarcinoma cells | KB-3-1 viability, CellTiter-Glo ATP luminescence, 72 h | Potency, µM (doses to about 46.1 µM), usual class: cytotoxic | 400,000 compounds, 1.4% hits; note: % is set by controls: 0 for no effect and ±100 for the full control effect; nearly all actives have a fitted effect of over 60% in size
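Viability of parental KB-3-1 cells, measured by CellTiter-Glo luminescence, followed a 72 h incubation at 37 °C with pinned compounds in phenol-red-free DMEM containing 10% FBS.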
KB-V1 cytotox: KB-V1 MDR subline cytotoxicity | KB-V1 MDR cells viability, CellTiter-Glo, 72 h | Potency, µM (doses to about 46.1 µM), usual class: cytotoxic | 400,000 compounds, 3.4% hits | AID 1347076; note: % is set by controls: 0 for no effect and ±100 for the full control effect; nearly all actives have a fitted effect of over 60% in size
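Potencies derive from concentration-effect curves fitted to normalized luminescence (CellTiter-Glo) of KB-V1 cells treated for 72 h at 37 degrees C in phenol-red-free DMEM containing 10% FBS.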
12-LOX inh: blocks human arachidonate 12S-lipoxygenase. P18054. purified 12hLO, xylenol orange hydroperoxide absorbance. Potency, µM (series often up to 108 µM), inactives show at the highest dose activity change, negative = inhibition, actives largely listed as inhibitors. 580,000 compounds, 1.1% hits. AID 1671190; note: % is set by controls: 0 for no effect and ±100 for the full control effect
Target sequence (P18054 whole entry, looked up): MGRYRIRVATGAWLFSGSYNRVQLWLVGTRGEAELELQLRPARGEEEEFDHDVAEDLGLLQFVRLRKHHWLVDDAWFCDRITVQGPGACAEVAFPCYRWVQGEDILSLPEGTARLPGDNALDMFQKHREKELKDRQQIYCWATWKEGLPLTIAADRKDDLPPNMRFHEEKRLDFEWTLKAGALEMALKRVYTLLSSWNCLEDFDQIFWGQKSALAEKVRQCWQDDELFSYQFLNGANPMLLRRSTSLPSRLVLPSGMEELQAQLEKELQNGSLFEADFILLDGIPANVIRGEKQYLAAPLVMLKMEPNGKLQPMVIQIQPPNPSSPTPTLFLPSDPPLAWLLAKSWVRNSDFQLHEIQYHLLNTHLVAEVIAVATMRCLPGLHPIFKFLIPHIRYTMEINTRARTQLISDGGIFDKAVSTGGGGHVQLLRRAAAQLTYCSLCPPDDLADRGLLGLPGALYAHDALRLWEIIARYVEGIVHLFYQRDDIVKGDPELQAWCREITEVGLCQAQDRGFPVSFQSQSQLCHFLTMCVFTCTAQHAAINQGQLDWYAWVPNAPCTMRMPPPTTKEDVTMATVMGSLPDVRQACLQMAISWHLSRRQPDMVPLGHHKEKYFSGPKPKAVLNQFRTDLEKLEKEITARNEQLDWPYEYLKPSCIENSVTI
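Purified human 12hLO (150 nM final) in 25 mM Hepes, 0.01% Triton X-100, pH 7.0 was preincubated 15 min at room temperature with compound. Then 40 uM arachidonic acid was added, 30 min. Hydroperoxide was read by Fe-XO absorbance ratio 573/405 nm.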
PINK1 expr mod: modulators of PINK1 expression; AID 624263; 410,000 compounds, 0.2% hits; Potency, µM (doses to about 76.6 µM), inactives show at the top dose activation (PINK1 increase), hits mostly activators; PINK1 immunofluorescence, high-content cytometry, 24 h; active = well fitted activation curve with a large enough effect; inconclusive = small, poorly fitted or top-dose-only effect; cell line not stated here; note: % of control where 0% means no effect; nearly all actives have a fitted effect of over 65% in size
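Cells are seeded, rested 12 hours, then given compound at five concentrations or DMSO for 24 hours. After fixation, blocking and antibody staining, PINK1 amount and mitochondrial localization are scored; CCCP serves as control.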
MCF10A rereplic: DNA re-replication induction in MCF 10a cells | Potency, µM (series often up to 46.1 µM), for inactives: at the top dose activity, positive = re-replication, hits mostly activators | 350,000 compounds, 2.9% hits | AID 624296 | MCF 10A DNA re-replication, Hoechst nuclear intensity, 48 h; note: % of control where 0% means no effect; nearly all actives have a fitted effect of over 50% in size
SW480 rereplic: inducers of DNA re-replication in SW480 colon cancer cells. SW480 DNA re-replication, Hoechst DNA content imaging, 48 h. Potency, µM (top dose mostly 46.1 µM), for inactives: at the highest dose re-replication activation, actives largely listed as activators. 340,000 compounds, 1.8% hits. AID 624297; note: % of control where 0% means no effect; nearly all actives have a fitted effect of over 55% in size
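SW480 cells exposed to compounds for 48 hr at 37 C, 5% CO2, then Hoechst-stained 40 min. Nuclear DNA content imaged by fluorescence scanning (405 nm excitation, 500-530 nm emission); re-replication scored as increased high-intensity nuclei.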
Numbers without * were called inactive; i = inactive; ? = inconclusive; . = no result shown; [ ] = dose if it differs, or a comment. In the library only some 5.8% were active in any assay of this set; here they are far more common. Unless noted, calls come from the whole dose curve; as a rule, active = well fitted curve in the direction sought with a large enough effect; inconclusive = small, poorly fitted or top-dose-only effect, or another doubt; inactive = no such curve, though single readings can be large; an effect the other way counts as inactive or inconclusive. Potency is the fitted concentration of half-maximal effect.

SMILES	KB-3-1 tox	KB-V1 cytotox	12-LOX inh	PINK1 expr mod	MCF10A rereplic	SW480 rereplic
CCCOc1ccc(NC(=O)c2cccc3ccccc23)c2cccnc12	.	.	12.2%	.	.	.
Cc1cc(=O)oc2cc(NC(=O)Cc3cccc(F)c3)ccc12	.	.	-4.2%	.	.	.
CCN1C(=O)c2cccc3c(S(=O)(=O)N4CCC(C)CC4)ccc1c23	?	2.06µM*	1.4%	2.6%	10.3µM*	?
COC(=O)C(Cc1ccccc1)NC(=S)NC(=O)c1ccccc1 (stereo unspecified)	i	i	?	2.0%	1.9%	2.8%
Cc1cc(C)c(O)c(CN(C)Cc2cc(Cl)cc(Cl)c2O)c1	?	?	39.8µM*	?	1.64µM*	?
CN(CC1CCOCC1)S(=O)(=O)c1ccc2c(c1)CCCC2	.	.	39.3%	.	.	.
Cc1ccc(NC(=O)CN(C)C(=O)Cc2coc3cc(C)c(C)cc23)cc1	i	i	-3.3%	3.8%	2.6%	-25.8%
S=c1[nH]nc(-c2ccco2)n1/N=C/C=C/c1ccco1	i	i	?	4.2%	8.4%	-4.2%
CCN(CC)c1nc(Nc2ccccc2)nc(Oc2ccc(C(=O)OC)cc2)n1	?	?	-18.9%	9.1%[38.3 µM]	?	20.6µM*
O=C(Nc1ccc(Cl)cc1)Nc1nnc(CSCc2ccc(Cl)cc2)s1	?	i	1.0%	11.2µM*	14.7%	?
O=C(CN1C(=O)c2cccc3cccc(c23)C1=O)NCCN1CCOCC1	i	i	-5.9%	2.7%	1.84µM*	-8.6%
CSS(=O)(=O)c1cccc2cccnc12	i	i	?	8.2%	18.4µM*	?
Fc1ccc(NC(=S)N2CCn3cccc3C2c2cccnc2)cc1 (stereo unspecified)	i	i	?	1.0%	-0.4%	-2.5%
COC(=O)c1sc2nc(CSc3ccc(Br)cc3)[nH]c(=O)c2c1C	i	i	?	12.4%	14.6µM*	-4.1%
O=C(C1CCCN(Cc2cccc3ccccc23)C1)N1CCCCC1 (stereo unspecified)	.	.	0.447µM*	.	.	.
CCOc1ccc(C(=O)C(CCC(CN(C)C)C(=O)c2ccc(OCC)cc2)CN(C)C)cc1 (stereo unspecified)	?	i	-12.5%	-2.4%	?	3.66µM*
CCN(CC)S(=O)(=O)c1cccc(C(=O)OCC(=O)C23CC4CC(CC(C4)C2)C3)c1	?	14.6µM*	-24.4%	-36.8%[38.3 µM]	15.5%	5.8%
CCOC(=O)c1ccc(N2C(=O)c3n[nH]c(C)c3C2c2ccccn2)cc1 (stereo unspecified)	i	i	-17.6%	0.7%	3.2%	-2.3%
C=CCn1c(SCc2nc3ccccc3c(=O)[nH]2)nc2sc3c(c2c1=O)CCCC3	i	i	.	5.1%	15.2%	-4.7%
O=C1c2ccccc2C(=O)c2c1oc(C(F)(F)F)c2C(=O)c1ccccc1	4.61µM*	7.31µM*	?	-2.0%	4.61µM*	4.11µM*
CCCOc1ccc(C2=NNC(=O)CC2)cc1	i	0.206µM*	0.6%	-1.3%	11.5%	-90.4%
COc1ccc(NC(=O)COc2ccccc2Cl)cc1S(=O)(=O)N1CCCCC1	i	i	?	6.2%	1.5%	?
O=Cc1ccc(Sc2nnc(-c3ccccc3)o2)c([N+](=O)[O-])c1	?	?	.	-2.5%[38.3 µM]	2.91µM*	?
CC(CCc1ccccc1)NC(=S)NC(=O)c1ccco1 (stereo unspecified)	i	?	?	1.2%	5.3%	0.0%
Oc1ccccc1C=Nc1cccc2ccccc12	i	i	140.1%	1.9%	-2.1%	-5.8%
SMILES	KB-3-1 tox	KB-V1 cytotox	12-LOX inh	PINK1 expr mod	MCF10A rereplic	SW480 rereplic
C=C(C)Cn1c(SCCO)nc2c1c(=O)[nH]c(=O)n2C	.	.	-0.9%	.	.	.
COc1ccc(CNCCC(c2ccc(OC(C)C)cc2)C(C)C)cc1OC (stereo unspecified)	?	5.17µM*	-18.9%	?	?	?
Cc1ccc(NS(=O)(=O)c2cc([N+](=O)[O-])ccc2NNC(=S)Nc2cc(C)ccc2C)c(C)c1	20.6µM*	2.91µM*	25.1µM*	?	?	?
O=C(NCc1ccc2c(c1)OCO2)c1cnc2c(c1)N([S+](=O)([O-])c1cccnc1)CCC2	.	.	-58.4%	.	.	.
O=c1c2c3c(sc2ncn1-c1ccccc1)CCCC3	.	.	3.1%	.	.	.
Cn1cc(C(=O)N/N=C/c2ccc(Br)c([N+](=O)[O-])c2)c2ccccc21	16.4µM*	i	0.0%	0.3%	-9.9%	?
COc1ccc(-n2nnc(C(=O)OCc3cc(C)ccc3C)c2C)cc1	.	.	84.8%	.	.	.
Cc1ccc(C(=O)Nc2ncc3c(Cl)cccc3n2)cc1	?	18.4µM*	-13.1%	8.6%	22.3%	?
Cc1cc(=O)oc2cc(OCc3ccccc3)ccc12	i	i	-9.2%	0.9%	4.6%	-4.8%
COc1ccc(S(=O)(=O)Nc2ccccc2C(N)=O)cc1OC	i	i	0.9%	-0.5%	-7.3%	6.51µM*
Cc1ccc2c(c1)c(C(=O)N1CCC3(CCNC(=O)CC3)CC1)nn2C	.	.	36.2%	.	.	.
